Source: PubChem BioAssay (several laboratories)
Myeloid diff MLP: promotes myeloid progenitor differentiation | ER-HoxA9 myeloid progenitors, lysozyme-GFP differentiation, flow cytometry | calls only at 10 µM | AID 624256 | 360,000 compounds, 1% hits;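 active means normalized GFP-positive differentiation at or above the plate's own cutoff, the solvent-only control mean plus 3 SD; inconclusive means no clear call, values can overlap the other calls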;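 further: cells exposed to compound for four days before flow analysis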
CRFR2-BP antag: CRF-BP/CRF-R2 complex antagonism. 350,000 compounds, 0.59% hits. inhibition, % at 11.8 µM. HEK293 CRF-R2/CRF-BP, CRF-induced calcium fluorescence;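 active means inhibition of the ligand-induced calcium signal above about 50% at the single tested concentration, limit read from the data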
FAS-TE inh: inhibitors of human fatty acid synthase thioesterase domain. inhibition, % at 15 µM. 360,000 compounds, 0.67% hits. AID 602261. recombinant FAS-TE, OMFH fluorogenic substrate, fluorescence endpoint. P49327;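 active means compounds whose normalised, plate-corrected inhibition of enzyme fluorescence in the single-dose primary screen is 50% or more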
NadD inh: blocks S. aureus nicotinate mononucleotide adenylyltransferase. 360,000 compounds, 0.78% hits. inhibition, % at 20 µM. purified NadD enzyme, colorimetric absorbance read-out; in the data active means inhibition above about 26%
CendR NRP1 mod: modulators of CendR peptide binding to human neuropilin-1; O14786; AID 602438; FAM-RPARPAR peptide binding to NRP-1, fluorescence polarization; inhibition, % at 25 µM; 360,000 compounds, 0.85% hits;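 active means inhibition or corrected inhibition above about 18%, plus a signal ratio from 0.5 to 1.5, limit read from the data, passing the limit was not always enough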
Large screens that a line does not name were inactive. Hits are enriched below; roughly 3.6% of the tested compounds scored in any of these assays.

Cc1cc(C)cc(N(CC(=O)N2CCc3ccccc32)S(=O)(=O)c2c(C)noc2C)c1	none
FC(F)(F)c1cccc(Oc2ccc3c(C(F)(F)F)cc(C(F)(F)F)nc3n2)c1	none
COc1ccc(CCNC(=O)Nc2nc(C(N)C3CCCCC3)cs2)cc1OC (stereo not drawn)	CendR NRP1 mod 17.4 (no result: CRFR2-BP antag)
CCCCS(=O)(=O)N1CCCC(C(=O)Oc2ccc(Cl)cc2)C1 (stereo not drawn)	none
CCOc1ccccc1NC(=O)C(Sc1ccccc1)c1ccccc1 (stereo not drawn)	CendR NRP1 mod 27
COC(=O)Cc1c(C(=O)OC)nnn1-c1cccc(C(F)(F)F)c1	none
CC1=C(C(=O)N(C)C)CC(CC(=O)NC(c2ccccc2)c2ccccc2)C(=O)N1CCCN1CCCC1=O (stereo not drawn)	Myeloid diff MLP active
O=C(c1ccc(CS(=O)c2cccc(Cl)c2)o1)N1CCN(c2ccccn2)CC1 (stereo not drawn)	none
Cc1nc(-c2ccccc2)sc1C(=O)CSc1ccccc1	CendR NRP1 mod 28
COc1cccc(CN2CCNC(=O)C2CC(=O)NC2CCCCC2)c1OC (stereo not drawn)	none
O=[N+]([O-])c1ccc(N/N=C/c2cn(-c3ccccc3)nc2-c2ccccc2)cc1	Myeloid diff MLP active
Cc1cc(C)cc(N(C(=O)c2nsc(Cl)c2Cl)C(C(=O)NC2CCCC2)c2ccc(O)cc2)c1 (stereo not drawn)	CRFR2-BP antag 72.7
CCc1cc2c(=O)nc3n(c2s1)Cc1ccccc1/C3=C(/O)c1cccc([N+](=O)[O-])c1	none
CCO[C@H]1OC(C(=O)NC2CC2)=C[C@@H](c2ccccc2)[C@@H]1CCCO	CendR NRP1 mod 26
CCOc1ccc2[nH]c(O)c(NC(C)=O)c2c1	CendR NRP1 mod 28
C=CCc1cccc(/C=N/n2c(C)nnc2C)c1O	CendR NRP1 mod 19.5
COc1ccccc1NC(=O)COc1ccc(/C=N/n2cnnc2)cc1OC	none
Cc1cccc(N(C(=O)c2nsc(Cl)c2Cl)C(C(=O)NC2CCCC2)c2ccc(O)cc2)c1C (stereo not drawn)	CRFR2-BP antag 91.4
O=C(N[C@H]1C/C=C\C[C@@H](CC(=O)N(CCO)Cc2ccccc2)C(=O)NC[C@H](c2ccccc2)OC1=O)OCC1c2ccccc2-c2ccccc21	Myeloid diff MLP active
COc1ccc(S(=O)(=O)N2CCCOC2CNC(=O)C(=O)NCc2ccncc2)cc1 (stereo not drawn)	none
CC(=O)NC(C)(c1ccccc1)c1nc(-c2cccc(F)c2)cs1 (stereo not drawn)	none (no result: CRFR2-BP antag)
CN1CCN(C2=C(Cl)C(=O)C(c3cnc(N4CCCCC4)s3)=C(Cl)C2=O)CC1	Myeloid diff MLP inconclusive, FAS-TE inh 60
CCSc1nc2ccccc2c(=O)n1-c1c(C)n(C)n(-c2ccccc2)c1=O	none
CC(=O)OC(COc1ccccc1)Cn1cnc2cc(C)c(C)cc21 (stereo not drawn)	none
CN1CCN(S(=O)(=O)c2ccc(C#N)cc2)C(c2ccccc2)C1 (stereo not drawn)	none
O=S(=O)(c1ccc(NC(=S)Nc2ccc(OC(F)F)cc2)cc1)N1CCOCC1	Myeloid diff MLP active
O=C(CP(=O)(c1ccccc1)c1ccccc1)N/N=C/c1cc(Br)cc(Br)c1O	NadD inh 44
Oc1ccc(/C=N/Nc2cc(N3CCCC3)nc(N3CCCC3)n2)cc1O	NadD inh 36.4
C#CCOCCOCCOCCNc1nc(N2CCN(C(=O)Cn3cc(CCO)nn3)CC2)nc(N2CCN(C(=O)[C@H](CCCCN)n3cc(CC(C)O)nn3)CC2)n1 (stereo partly drawn)	CRFR2-BP antag 53
O=C(COC(=O)/C=C/c1ccc(S(=O)(=O)N2CCOCC2)cc1)Nc1ccccc1F	none
Cc1cccc(-n2c(SCC(=O)Nc3ncc(Cl)cc3Cl)nc3ccccc32)c1	Myeloid diff MLP active
Cc1ccc(NC(=S)N2CCCC(c3nc4ccccc4[nH]3)C2)cc1 (stereo not drawn)	none
COC1=CC(=O)c2nc(Cl)ccc2C1=O	Myeloid diff MLP inconclusive, CendR NRP1 mod 26 (no result: CRFR2-BP antag)
CC(C)(C)OC(=O)C[C@H]1C/C=C\C[C@@H](CC(=O)N[C@@H](CO)Cc2ccccc2)C(=O)NCCOC1=O	CendR NRP1 mod 36
Cc1ccc(S(=O)(=O)N(C)C[C@@H]2OCc3cnnn3CCCC(=O)N([C@H](C)CO)C[C@H]2C)cc1	none
CC(=O)c1ccc(Cc2ccc(C(C)=O)s2)s1	none
C[C@H](CO)N1C[C@H](C)[C@@H](CN(C)CC2CC2)OCc2cnnn2CCCC1=O	Myeloid diff MLP active
CCOC(=O)C1CCN(c2nc3cc(OC)ccc3cc2C#N)CC1	CRFR2-BP antag 57
Cc1cc(C)n(NC(=S)NC2CCCC2)c(=O)c1C#N	none
COc1cc2c(cc1OC)C(c1ccc(-c3cc(Cl)ccc3Cl)o1)=NCC2	Myeloid diff MLP active
COc1cc(/C=N/NC(=O)c2ccc(CN3c4cccc5cccc(c45)S3(=O)=O)cc2)cc(OC)c1O	none
FC(F)(F)c1cc(C(F)(F)F)c2ccc(Oc3ccccc3)nc2n1	CendR NRP1 mod 32.6
Cc1nonc1OCCCNc1ccc([N+](=O)[O-])cc1Cl	Myeloid diff MLP active
O=C(NCc1ccc(F)cc1)OC1CC2CC1[C@H]1CCCCN1C2=O (stereo partly drawn)	none (no result: CRFR2-BP antag)
COC(=O)c1c(C)[nH]c(C)c1C(=O)c1ccccc1Cc1ccccc1	Myeloid diff MLP active
CSCCC(=O)Nc1cc(S(=O)(=O)N2CCOCC2)ccc1N1CCN(C)CC1	none
CN(c1ccccc1)S(=O)(=O)c1ccc(NC(=S)NC(=O)c2ccccc2)cc1	none
Cc1nonc1OCCNc1ccc([N+](=O)[O-])cc1[N+](=O)[O-]	none
COc1cc(/C=C/C(=O)OCC(=O)NCC2CCCO2)ccc1OCC#N (stereo not drawn)	none
O=C(c1coc2ccc(O)cc12)C1CC1	CendR NRP1 mod 19
CC(C)OC(=O)C(C(=O)C(F)(F)F)c1cc(NS(=O)(=O)c2ccc3ccccc3c2)c2ccccc2c1O (stereo not drawn)	Myeloid diff MLP active, NadD inh 55
CC12CCC(C/C1=N\OC(=O)c1c(F)cccc1F)C2(C)C (stereo not drawn)	CRFR2-BP antag 95
Cc1ccc(Cl)cc1N1CCN(S(=O)(=O)c2c(C(=O)N3CCOCC3)c(C)n(C)c2C)CC1	Myeloid diff MLP active
COc1ccc(S(=O)(=O)N(C)C[C@@H]2OCCCC[C@@H](C)Oc3ccc(NC(=O)NC(C)C)cc3C(=O)N([C@H](C)CO)C[C@@H]2C)cc1	none
CCOC(=O)[C@]12CCCC=C1N(Cc1ccc(Cl)cc1Cl)C(=O)[C@H](CC(=O)NCCC(C)C)C2	none (no result: CRFR2-BP antag)
C/C(=N\NC(=O)c1cc2ccccc2cc1O)c1cc2ccccc2o1	NadD inh 49
CC1(O)c2ccccc2C(=O)N1CCc1ccccc1F (stereo not drawn)	CRFR2-BP antag 59
CCN(CC(=O)Nc1ccc2c(c1)OCCO2)C(=O)/C=C/c1cc(Br)ccc1OC	none
CCOc1cc(/C=N/n2cnnc2)ccc1OCC(=O)Nc1ccccc1OC	CendR NRP1 mod 20
Cc1ccc([N+](=O)[O-])cc1-c1[nH]c(-c2ccc(O)c(O)c2)nc1-c1ccccc1	NadD inh 31
CCc1ccc(-c2cc(C(=O)Nc3ccc(S(=O)(=O)NC(C)=O)cc3)c3ccccc3n2)cc1	none
COc1ccc(NC(=O)CN2CCC3(O)CCCCC3C2c2cc(OC)ccc2OC)cc1 (stereo not drawn)	CRFR2-BP antag 51
COC1=CC2(O)CCCC2=CC1=O (stereo not drawn)	Myeloid diff MLP active
